Assay [1] is described as follows: yeast TOR pathway RPL19A-GFP modulators, primary screen, cell-based, S. cerevisiae, multiplex flow cytometry (AID 1862; in the data active = percent of DMSO control GFP below about 86%;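 note: lower values mimic rapamycin by blocking the RPL19A rise seen in DMSO cells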). Conditions: S. cerevisiae RPL19A-GFP strain, flow cytometry fluorescence, 3 h; at 10 µM; stronger effect = lower value. A general note: A flow cytometer gives signals particle by particle.
Assay [2] in a line: modulators of MEP2-GFP levels in yeast, primary screen, S. cerevisiae, multiplex flow cytometry (AID 1867;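 active = GFP response, as percent of the DMSO control, above the screen-wide mean plus 3 SD, about 139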;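 note: median GFP channel fluorescence of barcode-gated MEP2-GFP cells measured by flow cytometry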). Conditions: S. cerevisiae MEP2-GFP strain, 3 h, at 10 µM, stronger effect = higher value, 100% means same as DMSO wells.
The nature of assay [3]: modulators of CIT2-GFP expression in yeast, primary screen, S. cerevisiae, GFP fusion, multiplex flow cytometry (AID 1870;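 active = percent response above a set limit, the screen-wide mean plus 3 SD, cut at about 130% in these data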;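 note: barcoded CIT2-GFP strain pooled with four other GFP strains with rapamycin as positive control; median GFP fluorescence per well over plate mean of DMSO wells so 100% = DMSO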). Conditions: 3 h, at 10 µM, stronger effect = higher value.
The nature of assay [4]: modulators of LAP4-GFP expression in yeast, primary screen, S. cerevisiae, multiplex flow cytometry (AID 1873). Particulars: 3 h, at 10 µM, stronger effect = higher value.
A short description of assay [5]: modulators of AGP1-GFP expression in yeast TOR pathway, primary screen, cell-based, multiplex flow cytometry, S. cerevisiae (AID 1887;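 active = GFP signal above the screen-wide mean plus 3 SD, that is over about 124.5% of the solvent control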;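 note: AGP1-GFP fusion strain of S. cerevisiae within a five-strain barcoded multiplex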). Conditions: 3 h, at 10 µM, stronger effect = higher value.
Assay [6] in a line: inhibitors of CD8+ T cell-vesicle binding, pilot screen, LFA-1/ICAM-1 modulator project, MLPCN validation set, flow cytometry (AID 2523;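 active = response below a set limit, under 55% cells CD8-positive and vesicle-bound, and CD8 cells' 90th-percentile brightness under 279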;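 for vesicle binding response: mean PE anti-B7-1 fluorescence of CD8+ cells relative to row control; 100% = QL9-loaded vesicles with DMSO vehicle in the same plate row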). Conditions: 2C mouse CD8+ T cells, at 7 µM, stronger effect = lower value; double positive events: measured here: CD8+/vesicle+ event percentage.
The target of assay [7] is Integrin beta-1 (Homo sapiens) + Integrin alpha-4 (Homo sapiens) (UniProt P13612+P05556). Nature of the assay: inhibition of HUTS-21 binding to VLA-4, pilot screen, VLA-4 allosteric modulator project, U937 cells, HUTS-21 mAb, flow cytometry, validation set (AID 2674;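 active = inhibition above 50%, about 3 SD of the validation set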;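 note: antibody binding induced by the VLA-4 ligand LDV present at three times its Kd; 0% = LDV ligand with antibody and no compound and 100% = antibody without LDV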). Particulars: HUTS-21 LIBS mAb binding, at 6.7 µM, stronger effect = higher value, binding induced by LDV ligand.
Integrin beta-1 (Homo sapiens) + Integrin alpha-4 (Homo sapiens), sequence (P05556 whole entry, looked up): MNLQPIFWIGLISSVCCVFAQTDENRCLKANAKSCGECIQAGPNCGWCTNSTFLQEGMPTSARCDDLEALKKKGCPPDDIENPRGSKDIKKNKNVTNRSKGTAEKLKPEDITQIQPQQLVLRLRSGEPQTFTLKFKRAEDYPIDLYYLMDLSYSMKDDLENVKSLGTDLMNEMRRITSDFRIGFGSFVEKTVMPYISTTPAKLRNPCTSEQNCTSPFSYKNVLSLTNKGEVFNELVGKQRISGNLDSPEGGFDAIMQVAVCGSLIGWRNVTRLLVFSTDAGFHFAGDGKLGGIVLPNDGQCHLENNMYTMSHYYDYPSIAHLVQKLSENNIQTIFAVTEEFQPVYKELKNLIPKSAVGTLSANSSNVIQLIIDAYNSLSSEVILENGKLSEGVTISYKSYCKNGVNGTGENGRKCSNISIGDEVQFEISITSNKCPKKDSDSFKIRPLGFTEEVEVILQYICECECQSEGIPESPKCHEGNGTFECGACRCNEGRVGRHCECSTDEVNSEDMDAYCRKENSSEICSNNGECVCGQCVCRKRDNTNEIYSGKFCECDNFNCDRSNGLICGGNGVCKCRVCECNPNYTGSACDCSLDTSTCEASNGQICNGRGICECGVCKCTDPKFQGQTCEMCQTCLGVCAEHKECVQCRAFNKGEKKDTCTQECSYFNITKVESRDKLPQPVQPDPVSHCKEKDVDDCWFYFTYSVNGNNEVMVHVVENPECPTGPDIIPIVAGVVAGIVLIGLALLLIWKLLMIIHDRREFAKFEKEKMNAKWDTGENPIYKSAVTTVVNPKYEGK
Integrin beta-1 (Homo sapiens) + Integrin alpha-4 (Homo sapiens), sequence (P13612 whole entry, looked up): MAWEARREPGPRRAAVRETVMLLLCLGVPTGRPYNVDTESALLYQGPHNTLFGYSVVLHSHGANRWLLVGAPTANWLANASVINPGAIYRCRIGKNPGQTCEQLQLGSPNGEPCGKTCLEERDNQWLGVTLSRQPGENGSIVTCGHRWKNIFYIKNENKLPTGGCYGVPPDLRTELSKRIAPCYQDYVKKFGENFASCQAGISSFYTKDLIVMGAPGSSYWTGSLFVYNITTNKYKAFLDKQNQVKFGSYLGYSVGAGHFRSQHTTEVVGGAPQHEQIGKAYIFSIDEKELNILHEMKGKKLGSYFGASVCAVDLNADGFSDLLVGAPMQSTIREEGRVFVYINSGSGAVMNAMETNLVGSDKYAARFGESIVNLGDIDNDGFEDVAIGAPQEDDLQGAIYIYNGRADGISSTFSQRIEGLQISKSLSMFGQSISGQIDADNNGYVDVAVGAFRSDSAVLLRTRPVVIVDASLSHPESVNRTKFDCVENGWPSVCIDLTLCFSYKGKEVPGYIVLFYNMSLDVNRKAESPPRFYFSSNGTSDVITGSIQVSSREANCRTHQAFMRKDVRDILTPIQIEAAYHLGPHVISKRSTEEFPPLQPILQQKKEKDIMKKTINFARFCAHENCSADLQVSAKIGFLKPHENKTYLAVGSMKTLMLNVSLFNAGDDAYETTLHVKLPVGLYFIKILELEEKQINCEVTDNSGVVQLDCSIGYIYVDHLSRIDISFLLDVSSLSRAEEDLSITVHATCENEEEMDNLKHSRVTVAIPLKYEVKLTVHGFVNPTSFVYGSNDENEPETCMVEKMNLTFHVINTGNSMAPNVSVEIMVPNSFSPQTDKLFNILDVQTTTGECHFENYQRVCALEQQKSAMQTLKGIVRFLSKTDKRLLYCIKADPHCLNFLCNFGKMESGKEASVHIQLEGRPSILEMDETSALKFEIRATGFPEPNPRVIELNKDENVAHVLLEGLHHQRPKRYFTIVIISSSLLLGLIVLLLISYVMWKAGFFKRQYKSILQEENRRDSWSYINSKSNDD
A short description of assay [8]: superoxide lowering in aged yeast cells, pilot screen, validation compound set (AID 2706;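 active = superoxide response below 65% of plate, a cut near 3 SD across the whole screen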;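 note: yeast exposed to compound for one week at 30 degrees C before staining; 100% = mean of all compound wells on the same plate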). Conditions: S. cerevisiae aging, superoxide DHE fluorescence; at 10 µM; stronger effect = lower value.
In assay [9] the target is Beta-adrenergic receptor kinase 1 (Homo sapiens) (UniProt P25098). Nature of the assay: GRK2 binders displacing RNA aptamer, biochemical, validation, human GRK2, bead flow cytometry (AID 488806;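 active = aptamer binding inhibition above 30%, about 3 SD of noise from non-fluorescent compounds; inactive = inhibition at or below 30%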). Particulars: bead-bound GRK2, FAM-aptamer displacement, at 10 µM, stronger effect = higher value.
Beta-adrenergic receptor kinase 1 (Homo sapiens), sequence (P25098 whole entry, looked up): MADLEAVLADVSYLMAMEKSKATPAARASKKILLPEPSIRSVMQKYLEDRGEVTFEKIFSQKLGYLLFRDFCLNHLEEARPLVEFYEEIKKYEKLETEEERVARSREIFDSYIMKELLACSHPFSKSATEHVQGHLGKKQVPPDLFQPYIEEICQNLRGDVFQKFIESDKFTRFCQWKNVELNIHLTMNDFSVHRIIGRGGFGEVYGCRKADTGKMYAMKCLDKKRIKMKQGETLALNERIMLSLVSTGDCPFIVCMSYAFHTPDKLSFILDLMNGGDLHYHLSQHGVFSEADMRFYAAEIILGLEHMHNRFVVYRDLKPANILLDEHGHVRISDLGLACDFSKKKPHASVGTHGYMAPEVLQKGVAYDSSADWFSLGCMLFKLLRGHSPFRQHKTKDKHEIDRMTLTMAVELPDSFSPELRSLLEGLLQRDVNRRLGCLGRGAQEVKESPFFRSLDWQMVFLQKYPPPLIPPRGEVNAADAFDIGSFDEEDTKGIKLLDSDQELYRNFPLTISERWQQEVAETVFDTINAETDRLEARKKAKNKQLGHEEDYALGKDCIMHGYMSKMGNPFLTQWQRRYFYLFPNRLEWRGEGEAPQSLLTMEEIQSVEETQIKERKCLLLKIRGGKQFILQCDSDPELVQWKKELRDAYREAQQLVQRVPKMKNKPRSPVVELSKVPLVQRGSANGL
The target of assay [10] is Beta-2 adrenergic receptor (Homo sapiens) (UniProt P07550). The assay can be described thus: beta2AR agonists driving receptor internalization, pilot screen, cell-based, FAP fluorogen, flow cytometry, validation set (AID 504459;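 active = percent response above 42, roughly 3 SD of non-fluorescent test compounds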;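 note: agonist-driven loss of surface beta2AR via internalization measured by FAP dye flow cytometry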). Conditions: Am2.2-beta2AR cells, FAP surface receptor flow cytometry; at 10 µM; stronger effect = higher value.
Beta-2 adrenergic receptor (Homo sapiens), sequence (P07550 whole entry, looked up): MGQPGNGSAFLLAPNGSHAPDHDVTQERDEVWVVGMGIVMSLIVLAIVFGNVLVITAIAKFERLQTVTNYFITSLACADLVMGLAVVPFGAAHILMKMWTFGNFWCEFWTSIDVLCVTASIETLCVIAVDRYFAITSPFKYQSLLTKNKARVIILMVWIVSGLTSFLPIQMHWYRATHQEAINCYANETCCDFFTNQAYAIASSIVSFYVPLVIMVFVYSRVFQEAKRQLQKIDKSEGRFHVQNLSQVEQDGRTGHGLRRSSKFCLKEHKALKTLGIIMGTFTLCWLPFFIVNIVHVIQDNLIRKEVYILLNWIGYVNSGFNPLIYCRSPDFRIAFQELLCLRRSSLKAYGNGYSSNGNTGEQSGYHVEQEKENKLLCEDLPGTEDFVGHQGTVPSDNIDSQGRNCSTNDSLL
Assay [11] has as its target AP-2 complex subunit beta (Homo sapiens) (UniProt P63010). The assay can be described thus: inhibitors of arrestin peptide binding to AP2, pilot screen, biochemical, validation set, GST-AP2 beads, flow cytometry (AID 504541;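 active = inhibition above 54%, about 3 SD of non-fluorescent compounds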;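 note: AP2 carries R879A mutation and is captured from E. coli lysate; bead-bound FITC arrestin peptide fluorescence measuring arrestin peptide binding to AP2; 0% = DMSO wells and 100% = excess unlabeled arrestin peptide control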). Particulars: FITC arrestin peptide, at 10 µM, stronger effect = higher value, AP2 beta2 appendage fragment, R879A mutant.
Assay [12] in a line: yeast V-ATPase proton transport modulators, S. cerevisiae, pHLuorin, HTS validation (AID 504600; in the data active = response above about 15%;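 note: plate controls were DMSO for no effect and reference compound for full effect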). Particulars: S. cerevisiae pHLuorin cytosolic pH, at 10 µM, stronger effect = higher value.
The test system of assay [13] is anti-desmoglein-3 scFv antibody binding to human DSG3. Nature of the assay: inhibitors of anti-DSG3 scFv binding to DSG3, pilot screen, biochemical, validation compound set, bead-based, flow cytometry (AID 588368;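 active = binding below the plate cutoff, the plate median minus 3 SD, with a reading above zero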;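 note: signal is the median channel fluorescence of bead-bound GFP antibody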). Conditions: Protein G beads, DSG3-Fc, scFv-GFP binding, at 10 µM, stronger effect = lower value.
Assay [14] in a line: inhibitors of fungal efflux pumps CDR1, CDR2, MDR1, pilot screen, validation compound set, multiplex, phenotypic (AID 588506;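 active = efflux inhibition above 0.42, the validation set average plus 4 SD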;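 note: Nile Red retained in cells so higher fluorescence means more efflux inhibition; 0 = negative control wells and 1 = enniatin B 25 µM full block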). Conditions: S. cerevisiae pump-expressing triplex, Nile Red efflux flow cytometry; at 10 µM; stronger effect = higher value; the pumps come from Candida albicans.
For assay [15], the target named is ATP-binding cassette sub-family B member 6 (Homo sapiens) (UniProt Q9NP58). Nature of the assay: ABCB6 transporter inhibitors, pilot screen, K562-ABCB6 cells, flow cytometry, validation set (AID 588550;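 active = inhibition above the screen-wide mean plus 3 SD, about 51%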;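 note: 0% = DMSO wells and 100% = benzethonium chloride 70 µM positive control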). Particulars: K562-ABCB6 porphyrin accumulation, 1 h, at 10 µM, stronger effect = higher value.
ATP-binding cassette sub-family B member 6 (Homo sapiens), sequence (Q9NP58 whole entry, looked up): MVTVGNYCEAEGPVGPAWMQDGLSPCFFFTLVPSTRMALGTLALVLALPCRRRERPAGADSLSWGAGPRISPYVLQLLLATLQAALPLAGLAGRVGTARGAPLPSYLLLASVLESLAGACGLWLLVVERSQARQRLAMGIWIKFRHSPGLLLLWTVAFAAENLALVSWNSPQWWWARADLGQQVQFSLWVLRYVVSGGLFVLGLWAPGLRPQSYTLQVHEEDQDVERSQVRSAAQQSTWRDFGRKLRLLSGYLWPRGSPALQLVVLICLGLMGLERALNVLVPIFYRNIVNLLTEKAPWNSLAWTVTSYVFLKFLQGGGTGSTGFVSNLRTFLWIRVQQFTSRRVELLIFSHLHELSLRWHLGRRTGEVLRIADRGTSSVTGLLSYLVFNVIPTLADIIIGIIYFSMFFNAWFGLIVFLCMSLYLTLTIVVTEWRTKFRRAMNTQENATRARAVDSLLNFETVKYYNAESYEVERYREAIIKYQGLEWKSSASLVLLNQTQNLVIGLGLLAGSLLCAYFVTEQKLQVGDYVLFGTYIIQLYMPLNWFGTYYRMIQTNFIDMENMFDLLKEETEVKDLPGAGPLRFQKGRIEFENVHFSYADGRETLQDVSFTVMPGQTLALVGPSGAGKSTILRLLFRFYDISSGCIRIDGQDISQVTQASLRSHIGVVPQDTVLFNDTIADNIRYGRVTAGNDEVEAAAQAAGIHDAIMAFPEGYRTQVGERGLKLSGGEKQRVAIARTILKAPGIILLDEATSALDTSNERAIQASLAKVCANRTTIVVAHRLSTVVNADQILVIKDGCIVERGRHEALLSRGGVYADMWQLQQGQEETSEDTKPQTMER
The nature of assay [16]: promoters of myeloid differentiation in arrested cells, primary screen, cell-based, GFP/MAC1 double positive, flow cytometry, validation set (AID 588685;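 active = differentiation response of at least 50%, scaled between solvent and reference control, from cells with both markers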;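 note: compound exposure lasts four days before antibody staining and flow analysis; 0% = DMSO wells and 100% = 5 µM fulvestrant positive control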). Conditions: ER-HoxA9 marrow cells, stronger effect = higher value, normalized: vehicle 0, fulvestrant 100.

Results filed as inconclusive are left out. Activity calls are given as the source filed them.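 Rule for the calls, unless noted: active = GFP signal, as percent of the solvent control, above the screen mean plus 3 SD, about 149; inconclusive = no reading because the compound's own fluorescence upset strain identification; inactive = the rest.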

AP-2 complex subunit beta (Homo sapiens), sequence (P63010 whole entry, looked up, the tested form may be a part, one chain of several): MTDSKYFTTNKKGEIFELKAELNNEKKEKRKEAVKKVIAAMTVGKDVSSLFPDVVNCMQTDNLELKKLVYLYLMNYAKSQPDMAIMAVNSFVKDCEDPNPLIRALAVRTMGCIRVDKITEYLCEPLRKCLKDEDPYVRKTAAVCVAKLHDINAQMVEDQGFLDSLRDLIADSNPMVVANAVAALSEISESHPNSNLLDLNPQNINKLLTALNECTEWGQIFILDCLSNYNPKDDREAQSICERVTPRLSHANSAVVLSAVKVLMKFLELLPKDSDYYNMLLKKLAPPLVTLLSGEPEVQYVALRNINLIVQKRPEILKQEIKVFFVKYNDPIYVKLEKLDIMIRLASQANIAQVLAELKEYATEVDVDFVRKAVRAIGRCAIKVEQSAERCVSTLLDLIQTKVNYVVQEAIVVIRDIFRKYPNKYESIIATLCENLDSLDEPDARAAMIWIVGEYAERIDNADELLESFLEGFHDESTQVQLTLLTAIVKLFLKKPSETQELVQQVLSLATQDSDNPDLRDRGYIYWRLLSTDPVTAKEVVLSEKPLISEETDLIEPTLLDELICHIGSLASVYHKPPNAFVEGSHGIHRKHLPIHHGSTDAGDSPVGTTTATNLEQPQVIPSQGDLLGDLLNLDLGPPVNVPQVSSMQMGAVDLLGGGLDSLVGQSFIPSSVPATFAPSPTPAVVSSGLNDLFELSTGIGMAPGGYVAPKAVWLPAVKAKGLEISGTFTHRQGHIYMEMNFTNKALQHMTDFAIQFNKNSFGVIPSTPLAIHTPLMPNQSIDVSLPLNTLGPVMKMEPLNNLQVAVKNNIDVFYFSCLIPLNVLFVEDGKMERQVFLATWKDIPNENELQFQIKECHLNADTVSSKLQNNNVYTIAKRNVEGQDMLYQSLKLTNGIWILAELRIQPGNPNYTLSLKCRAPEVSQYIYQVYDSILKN

By inhibition is commonly meant the drop in the measured response relative to a control, in per cent. As for `CC(=O)NS(=O)(=O)c1ccc(N)cc1`, in assay [1], the percent of DMSO control GFP was 98.6% (inactive). The GFP response vs DMSO in assay [2] and in [4] was 101% (inactive) in each case. Besides, the percent response of DMSO control in assay [3] is 97% (inactive). Also, the GFP response, % of DMSO in assay [5] was 104% (inactive). The same molecule displayed a double positive events in assay [6] of 62.3%. The vesicle binding response in assay [6] was 335% (inactive). Also, the inhibition in assay [7] is 0.59% (inactive); in assay [11] it was -0.64% (inactive); in assay [15], 5% (inactive). Also, the superoxide response (% of plate) in [8] is 101% (inactive). In [9], the aptamer binding inhibition is 2% (inactive). Besides, the response in [10] was -16.2% (inactive); in [12], 0.06% (inactive). In addition, the binding (% of control) in assay [13] was 103% (inactive). Further, the efflux inhibition (fraction of control) in [14] is 0.04 (inactive). In assay [16], the differentiation response is -3.02% (inactive).

On to `CN(Cc1c(C(=O)N(C)Cc2ccccc2)nc2ccccn12)CC1Cc2ccccc2O1` (stereo not given), for which, in assay [1], the percent of DMSO control GFP was 98.4% (inactive). In addition, the GFP response vs DMSO was 104% (inactive) in [2] and 89.4% (inactive) in assay [4]. The percent response of DMSO control in assay [3] is 98.2% (inactive). In addition, in assay [5], the GFP response, % of DMSO is 93.7% (inactive). In assay [6], this molecule yielded a double positive events of 61.4%. Besides, the vesicle binding response in assay [6] was 2590% (inactive). Further, the figures for the inhibition in [7], in assay [11] and in assay [15] were -11.8% (inactive), -19.1% (inactive) and 14% (inactive), respectively. Besides, the superoxide response (% of plate) in [8] was 105% (inactive). For the same molecule, in assay [9], the aptamer binding inhibition is 3% (inactive). Moreover, the response in assay [10] is 0.21% (inactive); in [12], -0.37% (inactive). For the same molecule, the binding (% of control) in [13] was 98.2% (inactive). For the same molecule, in assay [14], the efflux inhibition (fraction of control) is 0.17 (inactive). In addition, the differentiation response in [16] is -2.64% (inactive).

In the case of `CCOC(=O)C1=C(C)N[C@@]2(O)c3ccccc3C(=O)[C@@]12O`, the percent of DMSO control GFP in assay [1] was 102% (inactive). For the same molecule, the GFP response vs DMSO in assay [2] was 106% (inactive); in [4], 92.2% (inactive). The percent response of DMSO control in [3] is 106% (inactive). The GFP response, % of DMSO in [5] was 98.5% (inactive). Besides, the double positive events in assay [6] turned out to be 65.1%. In [6], the vesicle binding response was 254% (inactive). Besides, the inhibition in assay [7] is -7.25% (inactive); in [11] it was 12.9% (inactive); in assay [15], 6% (inactive). For the same molecule, the superoxide response (% of plate) in assay [8] was 96.8% (inactive). In addition, the aptamer binding inhibition in assay [9] is 1% (inactive). In addition, the response in [10] was -1.07% (inactive); in [12] it was 13% (inactive). Also, the binding (% of control) in assay [13] was 99.3% (inactive). Further, in assay [14], the efflux inhibition (fraction of control) was -0.21 (inactive). The differentiation response in [16] is -21.6% (inactive).

As for `C=C(C)Cn1c(NCCOC)nc2c1c(=O)[nH]c(=O)n2C`, the percent of DMSO control GFP in assay [1] is 103% (inactive). The results for the GFP response vs DMSO in assay [2] and in assay [4] were 112% (inactive) and 96.6% (inactive), respectively. The percent response of DMSO control in assay [3] was 104% (inactive). Besides, in assay [5], the GFP response, % of DMSO was 98.8% (inactive). The double positive events in assay [6] is 64.5%. In addition, the vesicle binding response in assay [6] was 327% (inactive). For the same molecule, the inhibition was -5.64% (inactive) in assay [7], -1.55% (inactive) in [11] and -4% (inactive) in [15]. Also, the superoxide response (% of plate) in assay [8] was 98.4% (inactive). Also, the aptamer binding inhibition in assay [9] was 3% (inactive). Further, the response in assay [10] was 3.03% (inactive); in assay [12], -1.65% (inactive). Also, the binding (% of control) in assay [13] was 99.8% (inactive). Further, the efflux inhibition (fraction of control) in assay [14] was -0.07 (inactive). Besides, the differentiation response in [16] is 0.24% (inactive).

With `CSCCC1NC2(C(=O)Nc3ccc(Cl)cc32)[C@@H]2C(=O)N(C3CCCC3)C(=O)[C@H]12` (stereo not given in full), the percent of DMSO control GFP in assay [1] is 101% (inactive). The GFP response vs DMSO in [2] is 109% (inactive); in [4], 102% (inactive). In addition, in assay [3], the percent response of DMSO control was 103% (inactive). Moreover, the GFP response, % of DMSO in assay [5] is 98.9% (inactive). In assay [6], this molecule had a double positive events of 59.4%. Further, in assay [6], the vesicle binding response is 121% (inactive). Further, the inhibition is -37.3% (inactive) in assay [7], -6.32% (inactive) in assay [11] and -10% (inactive) in [15]. In assay [8], the superoxide response (% of plate) was 94.5% (inactive). In [9], the aptamer binding inhibition is 6% (inactive). The values for the response in assay [10] and in [12] were -27.1% (inactive) and 1.16% (inactive), respectively. Besides, the binding (% of control) in [13] is 109% (inactive). Further, in assay [14], the efflux inhibition (fraction of control) was -0.29 (inactive). In addition, the differentiation response in assay [16] is 1.28% (inactive).

The values are drawn from PubChem BioAssay.
